Where “and” joins values, the source holds several entries; their conditions need not be identical. Identical values can stand only once. Inconclusive results are not listed. Some structures have more than one record in an assay (separate samples or runs), and their calls can disagree. Calls of active or inactive are those of the source. Unless noted, calls follow the shape of the dose curve; as a rule, active = well fitted curve in the direction sought with a large enough effect in the repeat runs; inconclusive = weak or mixed curves; inactive = no such curve, though single readings can be large; an effect the other way counts as inactive or inconclusive.

The nature of assay [1]: qHTS assay to identify small molecule antagonists of the glucocorticoid receptor (GR) signaling pathway - cell viability counter screen (AID 720693). Also: nearly all actives have a fitted effect of over 55% in size. Also: potency is read from the fitted curve at half-maximal effect.
Assay [2] can be described thus: qHTS assay for identifying genotoxic compounds that show differential cytotoxicity against isogenic chicken DT40 cell lines with known DNA damage response pathways - wild type cell line (AID 743012). Also: nearly all actives have a fitted effect of over 60% in size. Also: potency is read from the fitted curve at half-maximal effect. Put shortly: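 Cytotoxicity in repair-proficient parental chicken DT40 cells serves as the comparator for Rad54/Ku70- and Rev3-deficient lines. Cells were exposed to compounds for 40 h at 37 C/5% CO2, and ATP-based luminescence (CellTiter-Glo) measured viability.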
In general terms: qHTS replaces the single test concentration by a dilution series.

Assay [3] can be described thus: qHTS assay for identifying genotoxic compounds that show differential cytotoxicity against isogenic chicken DT40 cell lines with known DNA damage response pathways - Rev3 mutant cell line (AID 743014). Also: nearly all actives have a fitted effect of over 55% in size. Also: potency is read from the fitted curve at half-maximal effect.
Assay [4] in a line: qHTS assay for identifying genotoxic compounds that show differential cytotoxicity against isogenic chicken DT40 cell lines with known DNA damage response pathways - Rad54/Ku70 mutant cell line (AID 743015). Also: nearly all actives have a fitted effect of over 60% in size. Also: potency is read from the fitted curve at half-maximal effect.
The nature of assay [5]: qHTS assay to identify small molecule antagonists of the androgen receptor (AR) signaling pathway - cell viability counter screen (AID 743033; also: nearly all actives have a fitted effect of over 45% in size; also: potency is read from the fitted curve at half-maximal effect).
Assay [6] deals with Androgen receptor (Homo sapiens) (UniProt P10275). Nature of the assay: qHTS assay to identify small molecule agonists of the androgen receptor (AR) signaling pathway (AID 743036; active = well fitted activation curve with a large enough effect in the signal ratio in the repeat runs, with a control signal flat, not every such curve was filed as active; the % refers to the signal ratio; also: % is scaled to controls: 0 for no effect and ±100 for the full control effect). In a few lines:
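Screening used 2,000 AR-bla HEK293 cells per well, treated 16 h at 37C with test compounds in DMSO alongside positive and DMSO-only controls; beta-lactamase activity was then read by LiveBLAzer B/G FRET fluorescence after 2 h at room temperature.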

Assay [7] has the same target. As to the kind of experiment: qHTS assay to identify small molecule agonists of the androgen receptor (AR) signaling pathway using the MDA cell line (AID 743040; also: % is scaled to controls: 0 for no effect and ±100 for the full control effect; nearly all actives have a fitted effect of over 20% in size). Particulars: MDA-kb2 AR-luc cells, MMTV luciferase, 16 h, stronger effect = higher value. Put shortly:
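Luciferase read-out, ONE-Glo, 30 min RT. Cells: MDA-kb2 AR-luc, MMTV promoter with AR and GR response elements. Compound exposure 16 h, 37C, 0% CO2, after 5 h pre-incubation. qHTS agonist mode.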

Assay [8] can be described thus: qHTS assay to identify small molecule antagonists of the androgen receptor (AR) signaling pathway using the MDA cell line - cell viability counter screen (AID 743041; also: nearly all actives have a fitted effect of over 45% in size; also: potency is read from the fitted curve at half-maximal effect). Put shortly:
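Cytotoxicity counter screen: MDA-kb2 AR-luc cells, compound + R1881, 16 h, 37C, 0% CO2; CellTiter-Fluor added at 15.5 h, fluorescence read after 30 min.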

The target in assay [9] is Androgen receptor (Homo sapiens) (UniProt P10275). Nature of the assay: qHTS assay to identify small molecule antagonists of the androgen receptor (AR) signaling pathway using the MDA cell line (AID 743042; also: nearly all actives have a fitted effect of over 55% in size; also: potency is read from the fitted curve at half-maximal effect). Put shortly:
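MDA-kb2 breast carcinoma cells carrying MMTV-luciferase (AR/GR responsive) were co-treated with compounds and the agonist R1881 for 16 h at 37C. Inhibition read as ONE-Glo luminescence; CellTiter-Fluor fluorescence measured in parallel for cytotoxicity.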

Assay [10] in a line: qHTS assay to identify small molecule antagonists of the thyroid receptor (TR) signaling pathway - cell viability counter screen (AID 743064). Also: nearly all actives have a fitted effect of over 50% in size. Also: potency is read from the fitted curve at half-maximal effect. Put shortly:
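Viability of T3-stimulated (1 nM final) GH3.TRE-Luc cells is measured by CellTiter-Fluor fluorescence after 23.5 h compound exposure at 37 °C plus 30 min reagent incubation.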

A short description of assay [11]: qHTS assay to identify small molecule antagonists of the thyroid receptor (TR) signaling pathway (AID 743065). Also: nearly all actives have a fitted effect of over 55% in size. Also: potency is read from the fitted curve at half-maximal effect. In a few lines: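 GH3.TRE-Luc rat pituitary cells (two TREs driving luciferase) were dosed with compound, then stimulated with 1 nM T3 (final) for 23.5 h at 37 C. ONE-Glo luminescence was the read-out, with CellTiter-Fluor fluorescence as the cytotoxicity counter-screen.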

The subject of assay [12] is thyroid hormone receptor (rat, GH3 cells). Nature of the assay: qHTS assay to identify small molecule agonists of the thyroid receptor (TR) signaling pathway (AID 743066; calls by dose curve; also: % is scaled to controls: 0 for no effect and ±100 for the full control effect).
In assay [13] the target is Estrogen receptor (Homo sapiens) (UniProt P03372). Nature of the assay: qHTS assay to identify small molecule antagonists of the estrogen receptor alpha (ER-alpha) signaling pathway (AID 743069; active = well fitted curve in the direction sought with a large enough effect in the signal ratio in the repeat runs, not every such curve was filed as active; the % refers to the signal ratio; also: % is scaled to controls: 0 for no effect and ±100 for the full control effect). In a few lines:
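Beta-lactamase FRET fluorescence is read after 2 hr at room temperature with LiveBLAzer B/G substrate. Before that, ER-alpha-bla HEK293 cells sit 4 hr after plating, then receive compound plus 17beta-estradiol and incubate 18 hr at 37C.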

A short description of assay [14]: qHTS assay to identify small molecule antagonists of the estrogen receptor alpha (ER-alpha) signaling pathway - cell viability counter screen (AID 743074; calls by dose curve;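 also: HEK293 cells carrying ER-alpha-UAS-bla reporter stimulated with 17beta-estradiol; nearly all actives have a fitted effect of over 45% in size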; also: potency is read from the fitted curve at half-maximal effect).
Assay [15] deals with Estrogen receptor (Homo sapiens) (UniProt P03372). Nature of the assay: qHTS assay to identify small molecule agonists of the estrogen receptor alpha (ER-alpha) signaling pathway (AID 743075; calls by dose curve;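 also: HEK293 GripTite cells with ER-alpha and UAS-driven beta-lactamase reporter; % is scaled to controls: 0 for no effect and ±100 for the full control effect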).
For assay [16] the target is unchanged. As to the kind of experiment: qHTS assay to identify small molecule agonists of the estrogen receptor alpha (ER-alpha) signaling pathway using the BG1 cell line (AID 743079). Also: nearly all actives have a fitted effect of over 20% in size. Also: potency is read from the fitted curve at half-maximal effect. The settings on record: BG1Luc4E2 cells, ERE-luciferase agonist, 22 h; activation: at 70.3 µM (top of the series) unless noted.
Assay [17] is described as follows: qHTS assay to identify small molecule antagonists of the estrogen receptor alpha (ER-alpha) signaling pathway using the BG1 cell line (AID 743080; calls by dose curve;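 also: BG1 cells stimulated with 17beta-estradiol alongside compound; % is scaled to controls: 0 for no effect and ±100 for the full control effect; nearly all actives have a fitted effect of over 25% in size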). Put shortly: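 BG1-Luc-4E2 cells (endogenous full-length ER-alpha, 4xERE luciferase) hormone-starved 5 days in charcoal-stripped FBS, plated 4,000/well for 24 h, then compound plus 17beta-estradiol for 21.5 h at 37 C; ONE-Glo luminescence read.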

Assay [18] is described as follows: qHTS assay to identify small molecule antagonists of the estrogen receptor alpha (ER-alpha) signaling pathway using the BG1 cell line - cell viability counter screen (AID 743081).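 Also: compound given together with 17beta-estradiol as the ER stimulus; nearly all actives have a fitted effect of over 45% in size.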 Also: potency is read from the fitted curve at half-maximal effect.
The target in assay [19] is Aromatase (Homo sapiens) (UniProt P11511). Nature of the assay: qHTS assay to identify aromatase inhibitors (AID 743083). Also: nearly all actives have a fitted effect of over 55% in size. Also: potency is read from the fitted curve at half-maximal effect.
Assay [20] concerns the target Androgen receptor (Homo sapiens) (UniProt P10275). As to the kind of experiment: qHTS assay to identify small molecule antagonists of the androgen receptor (AR) signaling pathway (AID 743035; active = well fitted inhibition curve with a large enough effect in the signal ratio in the repeat runs, not every such curve was filed as active; the % refers to the signal ratio; also: potency is read from the fitted curve at half-maximal effect). Put shortly:
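Steps: seed AR-UAS-bla GripTite HEK293 cells, incubate 4 h at 37C; pin in test compound, then add agonist R1881; incubate 16 h at 37C; add LiveBLAzer B/G FRET substrate, 2 h at room temperature; read fluorescence.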

Estrogen receptor (Homo sapiens), sequence (P03372 whole entry, looked up): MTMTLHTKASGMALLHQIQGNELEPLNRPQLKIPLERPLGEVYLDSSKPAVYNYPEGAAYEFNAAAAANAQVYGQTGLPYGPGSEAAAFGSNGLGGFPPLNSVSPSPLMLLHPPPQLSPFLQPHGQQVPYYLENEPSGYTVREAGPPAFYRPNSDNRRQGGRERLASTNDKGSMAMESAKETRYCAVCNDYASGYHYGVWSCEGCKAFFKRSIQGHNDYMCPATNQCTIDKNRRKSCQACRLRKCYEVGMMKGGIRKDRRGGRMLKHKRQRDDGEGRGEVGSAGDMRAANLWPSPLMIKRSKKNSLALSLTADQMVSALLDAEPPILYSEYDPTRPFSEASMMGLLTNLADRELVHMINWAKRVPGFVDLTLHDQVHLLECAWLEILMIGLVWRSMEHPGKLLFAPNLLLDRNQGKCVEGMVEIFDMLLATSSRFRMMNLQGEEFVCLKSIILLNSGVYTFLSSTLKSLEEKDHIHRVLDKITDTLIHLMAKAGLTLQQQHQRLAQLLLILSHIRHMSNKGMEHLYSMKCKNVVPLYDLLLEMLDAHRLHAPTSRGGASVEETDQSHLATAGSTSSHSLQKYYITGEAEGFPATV
Androgen receptor (Homo sapiens), sequence (P10275 whole entry, looked up): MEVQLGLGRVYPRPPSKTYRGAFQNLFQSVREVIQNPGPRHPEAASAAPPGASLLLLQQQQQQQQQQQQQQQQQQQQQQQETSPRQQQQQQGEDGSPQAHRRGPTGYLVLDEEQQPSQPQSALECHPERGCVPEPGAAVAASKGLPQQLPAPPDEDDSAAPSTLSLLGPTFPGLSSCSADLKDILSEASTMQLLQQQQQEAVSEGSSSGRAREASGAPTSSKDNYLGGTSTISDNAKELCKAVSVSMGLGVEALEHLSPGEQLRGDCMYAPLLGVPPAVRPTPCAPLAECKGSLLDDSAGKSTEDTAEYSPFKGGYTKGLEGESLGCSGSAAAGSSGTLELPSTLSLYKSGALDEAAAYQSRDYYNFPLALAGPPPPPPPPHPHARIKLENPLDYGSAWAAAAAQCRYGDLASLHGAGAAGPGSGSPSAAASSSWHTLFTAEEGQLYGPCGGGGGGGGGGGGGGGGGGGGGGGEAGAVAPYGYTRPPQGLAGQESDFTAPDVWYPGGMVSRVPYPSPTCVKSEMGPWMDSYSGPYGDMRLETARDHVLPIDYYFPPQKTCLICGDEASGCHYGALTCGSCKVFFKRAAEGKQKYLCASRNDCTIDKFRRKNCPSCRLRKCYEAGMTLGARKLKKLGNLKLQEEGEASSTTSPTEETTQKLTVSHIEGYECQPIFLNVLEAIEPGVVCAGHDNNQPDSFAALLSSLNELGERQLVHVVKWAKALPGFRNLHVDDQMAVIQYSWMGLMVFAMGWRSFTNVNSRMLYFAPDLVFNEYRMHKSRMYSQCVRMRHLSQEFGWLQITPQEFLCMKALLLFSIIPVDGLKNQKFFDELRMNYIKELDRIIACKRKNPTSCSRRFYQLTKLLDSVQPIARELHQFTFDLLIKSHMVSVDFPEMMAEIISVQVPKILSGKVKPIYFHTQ
Aromatase (Homo sapiens), sequence (P11511 whole entry, looked up): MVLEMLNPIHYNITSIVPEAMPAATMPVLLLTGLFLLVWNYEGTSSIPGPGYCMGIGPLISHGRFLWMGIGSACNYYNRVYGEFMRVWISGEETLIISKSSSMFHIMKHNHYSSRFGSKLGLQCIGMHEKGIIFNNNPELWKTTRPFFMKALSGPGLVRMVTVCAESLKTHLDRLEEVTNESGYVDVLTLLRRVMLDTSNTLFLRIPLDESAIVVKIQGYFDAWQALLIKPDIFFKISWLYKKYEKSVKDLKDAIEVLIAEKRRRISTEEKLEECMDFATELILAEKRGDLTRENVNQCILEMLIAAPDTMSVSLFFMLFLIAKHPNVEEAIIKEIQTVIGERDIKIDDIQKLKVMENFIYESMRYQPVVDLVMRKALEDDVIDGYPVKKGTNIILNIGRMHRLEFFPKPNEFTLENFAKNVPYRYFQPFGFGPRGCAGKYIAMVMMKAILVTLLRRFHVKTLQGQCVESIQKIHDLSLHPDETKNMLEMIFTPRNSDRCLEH

Turning to `CNC(=O)Oc1cccc2c1OC(C)(C)C2`, the Potency entry in assay [1], in [2], in assay [4], in assay [5], in assay [6] and in [8] was “inactive” in each case. For the same compound, the Potency entry in assay [9], in assay [10], in assay [11], in assay [12], in assay [13] and in [14] was “inactive” in each case. Also, the Potency result in [15], in assay [17], in assay [18] and in assay [19] was “inactive” each time. Further, the Potency entry in assay [3] is “inactive and 24.3 µM (active)”; in assay [16], “inactive and 24.3 µM (active)”. Also, the activity change in assay [7] (at 70.3 µM (top of the series)) is 1.41% (inactive); in [7] (at 95 µM (top of the series)), 1.74% (inactive).
Take `O=C(O)CF`: the Potency result in assay [1], in assay [2], in assay [3], in assay [4], in [5] and in assay [8] was “inactive” each time. Besides, the Potency result in assay [10], in [11], in [12], in [13], in assay [14] and in assay [15] was “inactive” throughout. Also, the Potency entry in assay [16], in [17], in [18] and in [19] was “inactive” each time.
Take `CCCCCCCC[N+](C)(CCCCCCCC)CCCCCCCC`: the Potency in [1] was 13.8 µM (active) and 5.5 µM (active) and 11 µM (active); in [2] it was 768 nM (active) and 433 nM (active) and 306 nM (active); in assay [3], 433 nM (active) and 686 nM (active); in assay [4], 610 nM (active) and 273 nM (active) and 386 nM (active); in assay [5] it was 3.46 µM (active) and 872 nM (active) and 3.47 µM (active); in [8], 17.2 µM (active) and 2.73 µM (active) and 15.4 µM (active). The Potency entry in assay [10] was “inactive and 2.44 µM (active) and 6.11 µM (active)”; in assay [11], 1.37 µM (active) and 2.73 µM (active); in assay [14], 7.75 µM (active) and 27.6 µM (active) and 8.71 µM (active); in [18], “inactive and 13.7 µM (active) and 27.3 µM (active)”; in assay [19] it was 15.3 µM (active) and 3.44 µM (active) and 15.4 µM (active). Moreover, the Potency result in assay [12] is “inactive”.
For `O=[N+]([O-])c1ccc(Cl)c([N+](=O)[O-])c1`, the Potency in assay [1] was 19.8 µM (active); in [2] it was 2.77 µM (active) and 1.72 µM (active); in [3], 1.75 µM (active) and 2.17 µM (active); in assay [4] it was 1.24 µM (active) and 1.93 µM (active); in [5], 11.1 µM (active) and 17.4 µM (active); in assay [20], 9.92 µM (active) and 19.5 µM (active). The Potency was 15.6 µM (active) and 13.7 µM (active) in [8]; 8.77 µM (active) and 8.63 µM (active) in [9]; 15.6 µM (active) and 6.11 µM (active) in assay [10]; 4.39 µM (active) and 4.86 µM (active) in assay [11]; 49.7 µM (active) and 24.5 µM (active) in assay [14]; 62.1 µM (active) and 61.1 µM (active) in assay [18]. The Potency in assay [19] is 6.21 µM (active) and 8.63 µM (active). The results for the activity change in assay [7] (at 70.3 µM (top of the series)) and in assay [7] (at 95 µM (top of the series)) were -11.5% (inactive) and -10.5% (inactive), respectively. Moreover, the Potency result in assay [12] and in [15] was “inactive” throughout.
As for `CCCCOCCOC(C)=O`, the Potency result in assay [1], in [2], in [3], in assay [4], in [5] and in [8] was “inactive” each time. Moreover, the Potency entry in assay [10], in assay [11], in [12], in assay [13], in [14] and in assay [15] was “inactive” throughout. Moreover, the Potency entry in [16], in [17], in assay [18] and in assay [19] was “inactive” throughout.
For the compound `Nc1ncn[nH]1`, the Potency entry in assay [1], in assay [2], in assay [3], in assay [4], in [5] and in assay [8] was “inactive” in each case. Also, the Potency entry in assay [10], in assay [11], in assay [12], in [14], in assay [18] and in [19] was “inactive” in each case.

The record behind these values is PubChem BioAssay (Tox21).
